Inconclusive results are not listed. Activity calls are given as the source filed them. Unless noted, the call rests on the fitted dose curve; in most records, active means well fitted curve in the direction sought with a large enough effect; inconclusive means small, poorly fitted or top-dose-only effect, or another doubt; inactive means no such curve, though single readings can be large; an effect the other way counts as inactive or inconclusive.
Assays:
[1] = target: Lysosomal acid glucosylceramidase (Homo sapiens) (UniProt P04062); test: Glucocerebrosidase-p2 (AID 348; in the data active means potency below about 10 µM; further: potency means the concentration at half of the fitted maximal effect); conditions: purified GBA, blue fluorogenic substrate, 40 min
Outline: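 Compounds titrated from 0.6 nM upwards against 0.2 nM enzyme in pH 5.9 citric acid/KH2PO4, taurocholate, tween-20; blue fluorogenic substrate 80 uM, 40 min room temperature, stopped and read Ex 365/Em 440 for AC50.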

[2] = target: Glucocorticoid receptor (Homo sapiens) (UniProt P04150); test: GR-GFP Redistribution (AID 450;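 active means compounds whose dose series gives a full or clear partial fitted curve of increased nuclear translocation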; further: potency means the concentration at half of the fitted maximal effect); conditions: U2OS GR-GFP nuclear translocation, laser cytometry, 2 h
[3] = target: Glucocorticoid receptor (Homo sapiens) (UniProt P04150); test: GR-EFC Redistribution (AID 451; calls by dose curve; further: potency means the concentration at half of the fitted maximal effect); conditions: CHO-K1 GR-EFC translocation, beta-gal luminescence, 2 h
Outline: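 Translocation of GR-ED fusion to nuclear EA restores b-gal, read by luminescence after 1 h room-temperature detection. Engineered CHO-K1 biosensor cells, 1,000/well, exposed 2 h at 37 C to titrations up to 46 uM final.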

[4] = target: Mitogen-activated protein kinase 10 (Mus musculus) (UniProt Q61831); test: JNK3 AlphaScreen Assay (AID 530; active means well fitted curve in either direction with a large enough effect, not every such curve was filed as active;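 further: kinase came from lysate of stimulated human HepG2 cells; signal reports phosphorylation of biotinylated GST-cJun 1-79 at Ser73 with 10 µM ATP; on the % scale 0 is the no-effect control and ±100 the full control effect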); conditions: JNK3 lysate, c-Jun phosphorylation; series mostly up to 57.1 µM
Outline: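 Compound titrations were preincubated 15 minutes at room temperature with substrate, antibody and pre-activated JNK3-containing HepG2 lysate. Reactions were started with 10 uM ATP and stopped with EDTA-containing bead buffer for AlphaScreen detection.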

[5] = target: 3',5'-cyclic-AMP phosphodiesterase 4B (Homo sapiens) (UniProt Q07343); test: qHTS Assay for Inhibitors of PDE-IV (AID 607; active means well fitted activation curve with a large enough effect in the main read-out, with a control signal flat, not every such curve was filed as active; further: % of control where 0% means no effect); conditions: HEK293 ACTOne CNG channel cells, membrane potential fluorescence; series mostly up to 22.9 µM
Outline: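 ACTOne HEK293 cells carry a modified cAMP-gated CNG channel and express endogenous PDE4; plated 1000 cells/well, compounds up to 22.9 uM final. Membrane-potential dye fluorescence (ex 535/em 590) was read; parental cells received 10 uM forskolin + 100 uM RO 20-1724.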

[6] = qHTS Assay for Identification of Small Molecule Agonists for Hypoxia Response Element Signaling Pathway (AID 914; active means well fitted activation curve with a large enough effect in the signal ratio, with a control signal flat, not every such curve was filed as active; the % refers to the signal ratio; further: potency means the concentration at half of the fitted maximal effect); conditions: ME-180 HRE-bla reporter, beta-lactamase ratio, CoCl2, 17 h; activation: stronger effect = higher value
Outline: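 Reporter activity (beta-lactamase, CCF4 460nm/530nm ratio) in HRE-bla ME-180 cells is recorded after 17 h compound exposure with EC50 CoCl2 at 37 degrees Celsius. AC50 values come from titration data.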

[7] = target: Dual specificity protein kinase CLK4 (Homo sapiens) (UniProt Q9HAZ1); test: qHTS Assay for Inhibitors of CDC-like Kinase 4 (Kinase-Glo Assay) (AID 1770); conditions: recombinant Clk4, Kinase-Glo ATP depletion luminescence; series mostly up to 66.7 µM; further: nearly all actives have a fitted effect of over 65% in size; further: potency means the concentration at half of the fitted maximal effect
Outline: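 Luminescent ATP-depletion read-out (Kinase-Glo) after 4.5 h room-temperature reaction of Clk4 (25 nM final) with RS peptide (100 uM) and ATP (1 uM), pH 7.5 Tris buffer with MgCl2 and DTT.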

[8] = target: Dual specificity protein kinase CLK4 (Homo sapiens) (UniProt Q9HAZ1); test: qHTS Assay for Inhibitors of CDC-like Kinase 4 (ADP-Glo Assay) (AID 1771); conditions: recombinant CLK4, ADP-Glo luminescence; series mostly up to 80 µM; further: nearly all actives have a fitted effect of over 70% in size; further: potency means the concentration at half of the fitted maximal effect
Outline: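 25 nM Clk4 with 100 uM RS repeat peptide and 1 uM ATP (final) in buffer with 2 mM MgCl2, 0.5 mM EGTA, 2.5 mM DTT, 0.01% Triton X-100; 1 h at room temperature; ADP-Glo luminescence for ADP formed.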

[9] = target: Dual specificity protein kinase CLK4 (Homo sapiens) (UniProt Q9HAZ1); test: qHTS Assay for Inhibitors of CDC-like Kinase 4 (ADP-FP Assay) (AID 1795); conditions: Transcreener ADP fluorescence polarization; series mostly up to 50 µM; further: nearly all actives have a fitted effect of over 60% in size; further: potency means the concentration at half of the fitted maximal effect
Outline: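 Kinase activity was measured as ADP production using Transcreener orange tracer (4 nM) and ADP antibody (1 ug/mL) fluorescence polarization, with ADP calculated from a calibration curve. The 1 h reaction contained 6.25 nM Clk4, 1 uM ATP and 100 uM RS peptide at pH 7.5 with Mg2+.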

[10] = target: Ubiquitin carboxyl-terminal hydrolase 1 (Homo sapiens) (UniProt O94782); test: Inhibitors of USP1/UAF1: Pilot qHTS (AID 504865); conditions: purified USP1/UAF1, Ub-rhodamine cleavage fluorescence; series mostly up to 54.9 µM;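 further: rhodamine fluorescence freed from ubiquitin-rhodamine substrate followed over time; top concentration of the series differs between compounds; on the % scale 0 is the no-effect control and ±100 the full control effect; nearly all actives have a fitted effect of over 35% in size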
Outline: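 Deubiquitinase activity followed as kinetic rhodamine fluorescence release from 150 nM Ub-Rho. 1 nM USP1/UAF1 with compound, after 15 min room-temperature preincubation, in HEPES pH 7.8 buffer containing TCEP, EDTA, BSA and Tween-20.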

[11] = Primary qHTS for small molecule stabilizers of the endoplasmic reticulum resident proteome: Secreted ER Calcium Modulated Protein (SERCaMP) assay (AID 1508630); conditions: SH-SY5Y GLuc-SERCaMP (Gaussia luciferase released on ER calcium loss) secretion, thapsigargin, luminescence; series mostly up to 38.4 µM; further: on the % scale 0 is the no-effect control and ±100 the full control effect
Outline: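 GLuc-SERCaMP-expressing SH-SY5Y cells, pretreated 16 h with compound, are challenged with thapsigargin to empty ER calcium stores; after 4 h, coelenterazine is added directly to the medium and luminescence is imaged.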

[12] = NFAT Signaling Pathway (AID 444; active means well fitted curve in either direction with a large enough effect, not every such curve was filed as active;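 further: carbachol stimulus at about its EC50 of 1 µM final; on the % scale 0 is the no-effect control and ±100 the full control effect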); conditions: Jurkat NFAT-bla M1, carbachol, beta-lactamase ratio, 5 h; at 7.69 µM (top of the series) unless noted
Outline: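 Read-out: CCF4 FRET ratio (460 nm/530 nm) after 1 h RT dye loading, used for %activity and AC50 from titration series. Cells: Jurkat NFAT-β-lactamase/M1 line, treated with compound plus 1 uM carbachol for 5 h, 37 °C.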

[13] = Stat Signaling Pathway (AID 446; active means well fitted curve in either direction with a large enough effect, not every such curve was filed as active;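 further: ME-180 cervical cancer cells given 40 pM IL-6 alongside compound; SIE-controlled beta-lactamase reporter measured as 460/530 nm FRET emission ratio; on the % scale 0 is the no-effect control and ±100 the full control effect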); conditions: ME-180 SIE beta-lactamase reporter, IL-6 stimulated, 5 h; at 7.69 µM (top of the series) unless noted
Outline: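 ME-180 SIE-bla cells; overnight plating; cpd + IL-6 40 pM, 5 h, 37 C; LiveBLAzer 2.5 h RT; 460/530 nm emission ratio. Normalized to 300 pM IL-6 and 125 nM JAK inhibitor controls.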

[14] = target: Cytochrome P450 3A4 (Homo sapiens) (UniProt P08684); test: qHTS Assay for Activators of Cytochrome P450 3A4 (AID 885); conditions: recombinant CYP3A4, Luciferin-PPXE luminescence, 60 min; series mostly up to 57.1 µM; further: nearly all actives have a fitted effect of over 65% in size
Outline: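 20nM CYP3A4 + 25uM Luciferin-PPXE (=KM), 200mM KPO4; cpd 10 min RT; NADPH regen, 60 min RT; stop w/ detection buffer, 20 min; luminescence. Normalized to 57 uM ketoconazole.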

[15] = AP1 Signaling Pathway (AID 357; active means well fitted curve in either direction with a large enough effect, not every such curve was filed as active); conditions: ME-180 (cervical carcinoma) AP-1-bla reporter, EGF-induced, beta-lactamase ratio, 5 h; at 7.69 µM (top of the series) unless noted
Outline: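 Beta-lactamase reporter under AP-1 response element, ME-180 background. Stimulus: EC50 EGF. Compound exposure 5 h, 37 °C. Detection: CCF4, 2.5 h RT, 460/530 nm. Values: AC50 from titration.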

[16] = target: Cytochrome P450 1A2 (Homo sapiens) (UniProt P05177); test: p450-cyp1a2 (AID 410; calls by dose curve; further: potency means the concentration at half of the fitted maximal effect;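 on activity change, negative = inhibition: -100% = full effect of reference inhibitor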); conditions: recombinant CYP1A2, luciferin-ME demethylation, luminescence; series mostly up to 57 µM
Outline: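 20nM CYP1A2 with 100uM Luciferin-ME (at Km) in 100mM KPO4; compound preincubated 10 min, NADPH regeneration added, 60 min at room temperature. Luciferin quantified by luminescence after detection reagent; normalized to 57 uM furafylline.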

[17] = target: Cytochrome P450 2C9 (Homo sapiens) (UniProt P11712); test: qHTS Assay for Inhibitors and Substrates of Cytochrome P450 2C9 (AID 883); conditions: recombinant CYP2C9, luciferin-H luminescence, 60 min; series mostly up to 57.1 µM; further: potency means the concentration at half of the fitted maximal effect; nearly all actives have a fitted effect of over 60% in size
Outline: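 Luminescent read-out of deoxyluciferin hydroxylation, normalized to 57uM sulphaphenazole (AC100). Reaction: 10nM enzyme, 100uM Luciferin-H (equal to KM), 25mM KPO4, 10 min compound preincubation, then 60 min with NADPH regeneration, both at 37C.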

[18] = target: Cytochrome P450 3A4 (Homo sapiens) (UniProt P08684); test: qHTS Assay for Inhibitors and Substrates of Cytochrome P450 3A4 (AID 884); conditions: recombinant CYP3A4, Luciferin-PPXE luminescence; series mostly up to 57.1 µM; further: potency means the concentration at half of the fitted maximal effect; nearly all actives have a fitted effect of over 50% in size
Outline: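 20 nM human CYP3A4 with 25 uM Luciferin-PPXE (at KM) in 200 mM KPO4, preincubated 10 min with compound; NADPH regeneration started a 60 min RT reaction. Luciferin detected by luminescence, normalized to 57 uM ketoconazole as full inhibition.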

Chain of Dual specificity protein kinase CLK4 (Homo sapiens) (Q9HAZ1 whole entry, looked up): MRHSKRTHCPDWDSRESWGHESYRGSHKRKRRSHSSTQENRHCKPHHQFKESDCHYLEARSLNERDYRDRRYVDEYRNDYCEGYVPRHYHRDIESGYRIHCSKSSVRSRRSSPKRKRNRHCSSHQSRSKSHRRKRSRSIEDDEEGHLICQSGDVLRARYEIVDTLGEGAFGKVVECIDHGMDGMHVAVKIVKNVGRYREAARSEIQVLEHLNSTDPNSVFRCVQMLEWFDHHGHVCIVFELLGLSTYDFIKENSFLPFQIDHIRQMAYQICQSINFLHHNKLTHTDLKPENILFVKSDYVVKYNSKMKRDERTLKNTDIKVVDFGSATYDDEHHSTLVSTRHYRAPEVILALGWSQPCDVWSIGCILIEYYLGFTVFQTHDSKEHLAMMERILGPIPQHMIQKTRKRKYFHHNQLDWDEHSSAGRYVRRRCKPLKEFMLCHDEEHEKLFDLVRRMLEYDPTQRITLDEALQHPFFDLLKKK
Chain of Cytochrome P450 1A2 (Homo sapiens) (P05177 whole entry, looked up): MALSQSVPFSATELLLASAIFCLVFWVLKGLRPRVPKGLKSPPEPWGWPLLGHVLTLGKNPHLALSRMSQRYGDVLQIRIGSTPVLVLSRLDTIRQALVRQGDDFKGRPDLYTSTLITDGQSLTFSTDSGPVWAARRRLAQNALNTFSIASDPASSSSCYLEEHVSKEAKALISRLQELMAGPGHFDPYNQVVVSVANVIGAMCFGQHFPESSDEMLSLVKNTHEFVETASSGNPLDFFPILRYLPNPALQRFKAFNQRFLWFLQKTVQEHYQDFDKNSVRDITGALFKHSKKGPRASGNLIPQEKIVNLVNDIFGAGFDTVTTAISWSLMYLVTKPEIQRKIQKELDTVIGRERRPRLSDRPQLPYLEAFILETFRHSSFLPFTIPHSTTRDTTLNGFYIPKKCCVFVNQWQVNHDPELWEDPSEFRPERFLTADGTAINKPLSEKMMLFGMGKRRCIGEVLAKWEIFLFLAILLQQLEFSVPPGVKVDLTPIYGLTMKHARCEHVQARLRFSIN
Chain of Ubiquitin carboxyl-terminal hydrolase 1 (Homo sapiens) (O94782 whole entry, looked up): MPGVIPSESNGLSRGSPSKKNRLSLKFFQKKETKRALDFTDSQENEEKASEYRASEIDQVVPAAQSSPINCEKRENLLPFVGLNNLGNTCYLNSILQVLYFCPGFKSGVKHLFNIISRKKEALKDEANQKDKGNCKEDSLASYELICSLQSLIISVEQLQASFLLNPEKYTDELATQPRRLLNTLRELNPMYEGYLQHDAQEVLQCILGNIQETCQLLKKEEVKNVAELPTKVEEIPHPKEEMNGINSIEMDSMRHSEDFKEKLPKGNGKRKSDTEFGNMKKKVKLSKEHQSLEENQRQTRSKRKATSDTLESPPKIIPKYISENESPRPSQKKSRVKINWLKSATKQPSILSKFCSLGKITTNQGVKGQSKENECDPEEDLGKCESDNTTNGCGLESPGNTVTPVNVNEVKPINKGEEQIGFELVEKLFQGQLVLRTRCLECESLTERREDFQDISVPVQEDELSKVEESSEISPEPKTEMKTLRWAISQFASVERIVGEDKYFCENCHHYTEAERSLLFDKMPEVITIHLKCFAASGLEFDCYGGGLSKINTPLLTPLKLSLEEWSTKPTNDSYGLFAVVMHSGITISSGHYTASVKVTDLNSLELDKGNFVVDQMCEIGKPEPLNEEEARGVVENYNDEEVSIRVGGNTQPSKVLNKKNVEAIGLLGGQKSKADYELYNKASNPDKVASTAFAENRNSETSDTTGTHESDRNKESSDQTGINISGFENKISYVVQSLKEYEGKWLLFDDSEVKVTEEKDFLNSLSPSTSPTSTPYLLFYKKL
Chain of Cytochrome P450 3A4 (Homo sapiens) (P08684 whole entry, looked up): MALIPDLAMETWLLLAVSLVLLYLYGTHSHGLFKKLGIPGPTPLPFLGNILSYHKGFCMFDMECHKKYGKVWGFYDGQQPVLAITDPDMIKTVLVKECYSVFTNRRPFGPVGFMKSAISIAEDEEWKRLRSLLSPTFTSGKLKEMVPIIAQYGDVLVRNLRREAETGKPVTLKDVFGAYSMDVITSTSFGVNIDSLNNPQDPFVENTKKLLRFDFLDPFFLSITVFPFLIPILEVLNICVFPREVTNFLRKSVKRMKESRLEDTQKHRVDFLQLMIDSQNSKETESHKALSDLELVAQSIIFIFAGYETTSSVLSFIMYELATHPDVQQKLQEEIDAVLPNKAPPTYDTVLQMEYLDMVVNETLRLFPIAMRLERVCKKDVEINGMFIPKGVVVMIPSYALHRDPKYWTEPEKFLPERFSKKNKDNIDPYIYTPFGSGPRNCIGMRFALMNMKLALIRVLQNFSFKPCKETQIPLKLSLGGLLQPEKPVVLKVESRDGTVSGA
Chain of Glucocorticoid receptor (Homo sapiens) (P04150 whole entry, looked up, the tested form may be a part): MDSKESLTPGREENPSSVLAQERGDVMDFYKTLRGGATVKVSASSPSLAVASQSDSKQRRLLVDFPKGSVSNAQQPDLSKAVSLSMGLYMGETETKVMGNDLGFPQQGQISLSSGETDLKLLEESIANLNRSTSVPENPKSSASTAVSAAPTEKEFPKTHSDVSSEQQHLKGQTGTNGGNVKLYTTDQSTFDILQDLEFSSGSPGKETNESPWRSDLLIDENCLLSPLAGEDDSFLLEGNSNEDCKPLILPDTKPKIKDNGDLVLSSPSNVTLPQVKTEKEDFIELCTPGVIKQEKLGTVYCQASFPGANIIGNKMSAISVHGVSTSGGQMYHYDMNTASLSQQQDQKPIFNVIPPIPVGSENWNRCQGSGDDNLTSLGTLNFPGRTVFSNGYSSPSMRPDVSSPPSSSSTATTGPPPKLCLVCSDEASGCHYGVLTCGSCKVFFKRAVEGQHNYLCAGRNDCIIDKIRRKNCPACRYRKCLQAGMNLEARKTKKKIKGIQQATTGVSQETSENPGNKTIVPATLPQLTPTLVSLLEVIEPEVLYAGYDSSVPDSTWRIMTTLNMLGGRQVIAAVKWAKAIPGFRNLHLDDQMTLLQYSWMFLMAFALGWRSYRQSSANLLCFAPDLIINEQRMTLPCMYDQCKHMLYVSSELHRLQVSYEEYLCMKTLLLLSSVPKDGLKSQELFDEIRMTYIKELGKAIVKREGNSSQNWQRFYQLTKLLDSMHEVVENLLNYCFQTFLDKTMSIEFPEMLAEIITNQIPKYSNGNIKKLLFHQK
Chain of 3',5'-cyclic-AMP phosphodiesterase 4B (Homo sapiens) (Q07343 whole entry, looked up): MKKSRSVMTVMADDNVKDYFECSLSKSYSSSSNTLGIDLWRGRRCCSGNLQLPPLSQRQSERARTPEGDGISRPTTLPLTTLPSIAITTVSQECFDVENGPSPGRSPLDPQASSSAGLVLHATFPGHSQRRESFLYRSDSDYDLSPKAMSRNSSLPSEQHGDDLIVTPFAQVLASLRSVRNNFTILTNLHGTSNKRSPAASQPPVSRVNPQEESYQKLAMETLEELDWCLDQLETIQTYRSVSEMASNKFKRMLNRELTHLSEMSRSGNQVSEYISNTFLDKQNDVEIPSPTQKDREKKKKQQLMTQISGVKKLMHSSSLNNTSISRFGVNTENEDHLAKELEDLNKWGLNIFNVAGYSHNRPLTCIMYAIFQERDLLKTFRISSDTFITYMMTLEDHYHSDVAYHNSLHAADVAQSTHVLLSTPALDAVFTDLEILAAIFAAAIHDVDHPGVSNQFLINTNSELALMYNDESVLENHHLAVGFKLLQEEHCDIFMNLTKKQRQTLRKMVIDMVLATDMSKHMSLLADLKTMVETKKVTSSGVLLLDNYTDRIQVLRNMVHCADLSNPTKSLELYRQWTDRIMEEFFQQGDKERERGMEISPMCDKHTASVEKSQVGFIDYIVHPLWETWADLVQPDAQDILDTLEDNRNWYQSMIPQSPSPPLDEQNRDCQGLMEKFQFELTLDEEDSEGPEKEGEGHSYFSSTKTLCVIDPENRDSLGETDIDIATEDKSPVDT
Chain of Lysosomal acid glucosylceramidase (Homo sapiens) (P04062 whole entry, looked up): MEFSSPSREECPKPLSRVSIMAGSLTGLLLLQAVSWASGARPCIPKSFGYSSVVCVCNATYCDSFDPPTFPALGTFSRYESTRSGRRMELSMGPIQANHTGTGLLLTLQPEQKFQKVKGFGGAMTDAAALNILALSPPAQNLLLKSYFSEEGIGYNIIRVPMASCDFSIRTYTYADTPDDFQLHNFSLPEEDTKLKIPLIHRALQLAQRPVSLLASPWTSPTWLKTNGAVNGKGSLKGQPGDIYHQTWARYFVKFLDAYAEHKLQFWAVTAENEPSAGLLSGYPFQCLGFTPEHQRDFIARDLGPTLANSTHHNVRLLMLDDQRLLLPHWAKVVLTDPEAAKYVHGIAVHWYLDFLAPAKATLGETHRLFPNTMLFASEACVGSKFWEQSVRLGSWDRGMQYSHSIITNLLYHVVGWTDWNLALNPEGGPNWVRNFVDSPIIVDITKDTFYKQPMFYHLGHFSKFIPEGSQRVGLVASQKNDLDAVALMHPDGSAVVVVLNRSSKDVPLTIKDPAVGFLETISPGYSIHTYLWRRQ
Chain of Cytochrome P450 2C9 (Homo sapiens) (P11712 whole entry, looked up): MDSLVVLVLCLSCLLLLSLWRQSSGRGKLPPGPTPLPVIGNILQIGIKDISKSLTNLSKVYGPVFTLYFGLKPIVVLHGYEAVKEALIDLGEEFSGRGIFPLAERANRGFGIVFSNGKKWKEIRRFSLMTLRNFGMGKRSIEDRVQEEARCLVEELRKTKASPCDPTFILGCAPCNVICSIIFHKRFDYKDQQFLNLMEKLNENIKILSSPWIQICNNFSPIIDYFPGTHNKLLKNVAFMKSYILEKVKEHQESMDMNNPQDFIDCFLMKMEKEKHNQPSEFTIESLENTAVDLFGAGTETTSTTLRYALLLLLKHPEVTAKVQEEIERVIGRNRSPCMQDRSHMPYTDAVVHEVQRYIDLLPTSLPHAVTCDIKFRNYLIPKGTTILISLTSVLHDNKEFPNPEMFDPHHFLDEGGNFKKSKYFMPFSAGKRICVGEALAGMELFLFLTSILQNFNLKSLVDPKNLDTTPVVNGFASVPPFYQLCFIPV

COc1cccc(Cn2c(=O)c(-c3ccc(Cl)cc3)nc3cnc(N4CCOCC4)nc32)c1
active: Potency [6] 1.58 µM
inactive: Potency [1] > 11.4 µM | Potency [2] > 9.22 µM | Potency [3] > 46 µM | Potency [4] | Potency [5] | Potency [7] | Potency [8] | Potency [9] | Potency [10] | outcome [11]

CN(C)c1ncc2nc(-c3cccc(C#N)c3)c(=O)n(C)c2n1
inactive: Potency [1] > 11.4 µM | activity change, negative = inhibition [12] 5.54% | activity, negative = inhibition [13] -1.63% | Potency [2] > 9.22 µM | Potency [3] > 46 µM | Potency [4] | Potency [5] | Potency [7] | Potency [8] | Potency [9] | Potency [10] | outcome [11]

CN(C)c1ncc2nc(-c3ccccc3)c(=O)n(Cc3cccs3)c2n1
inactive: Potency [1] > 11.4 µM | Potency [2] > 9.22 µM | Potency [3] > 46 µM | Potency [14] | Potency [7] | Potency [8] | Potency [9] | Potency [10] | outcome [11]
active: Potency [6] 3.16 µM

CC(=O)NCCNc1nc(-c2ccc(C(=O)N(C)C)cc2)nc2ccccc12
inactive: activity change, negative = inhibition [15] 3.64% | Potency [16] | activity change, negative = inhibition [12] 9.74% | activity, negative = inhibition [13] 11.4% | Potency [2] > 46 µM | Potency [3] > 46 µM | Potency [4] | Potency [5] | Potency [7] | Potency [8] | Potency [9] | Potency [10] | outcome [11]

O=c1c(-c2ccccc2)nc2cnc(Oc3cccc(Cl)c3)nc2n1C1CC1
inactive: Potency [1] > 11.4 µM | activity change, negative = inhibition [15] -15.1% | activity change, negative = inhibition [12] 10.9% | activity, negative = inhibition [13] -5.81% | Potency [2] > 9.22 µM | Potency [3] > 46 µM | Potency [4] | Potency [5] | Potency [7] | Potency [8] | Potency [10] | outcome [11]
active: Potency [16] 1.58 µM | Potency [17] 251 nM

Cc1cnc(CNc2ncncc2-c2ccoc2)cn1
inactive: Potency [1] > 11.4 µM | activity change, negative = inhibition [15] 0.489% | activity change, negative = inhibition [12] -1.22% | activity, negative = inhibition [13] 3.39% | Potency [2] > 46 µM | Potency [3] > 46 µM | Potency [4] | Potency [5] | Potency [14] | Potency [7] | Potency [8] | Potency [10] | outcome [11]
active: Potency [16] 12.6 µM | Potency [18] 2 µM

COc1ccc(CNc2ncnc3ccc(-c4ccc5c(c4)OCO5)cc23)c(OC)c1
active: Potency [7] 1.41 µM | Potency [8] 1.41 µM | Potency [9] 398 nM
inactive: activity change, negative = inhibition [15] -16.9% | activity, negative = inhibition [13] -5.8% | Potency [2] > 46 µM | Potency [3] > 46 µM | Potency [4] | Potency [10] | outcome [11]

Cc1cnc(CNc2ccnc(-c3cccc(C#N)c3)n2)cn1
active: Potency [16] 1.26 µM | Potency [7] 22.4 µM | Potency [8] 15.8 µM
inactive: Potency [1] > 11.4 µM | activity change, negative = inhibition [15] -12.1% | activity change, negative = inhibition [12] 16.3% | activity, negative = inhibition [13] 6.8% | Potency [2] > 46 µM | Potency [3] > 46 µM | Potency [4] | Potency [5] | Potency [14] | Potency [10] | outcome [11]

CN(Cc1ccco1)c1ncncc1-c1cccc(NS(C)(=O)=O)c1
inactive: activity change, negative = inhibition [12] -4.49% | activity, negative = inhibition [13] 8.28% | Potency [2] > 46 µM | Potency [3] > 46 µM | Potency [4] | Potency [5] | Potency [14] | Potency [7] | Potency [8] | Potency [9] | Potency [10] | outcome [11]
active: Potency [16] 15.8 µM | Potency [18] 0.794 µM

Cn1c(=O)c(-c2cc(F)cc(F)c2)nc2cnc(N3CCNCC3)nc21
inactive: Potency [2] > 9.22 µM | Potency [3] > 46 µM | Potency [4] | Potency [5] | Potency [14] | Potency [7] | Potency [8] | Potency [9] | Potency [10] | outcome [11]
active: Potency [6] 3.16 µM

O=c1c(-c2cccc(Cl)c2)nc2cncnc2n1C1CC1
inactive: Potency [1] > 11.4 µM | activity change, negative = inhibition [15] -20.9% | activity change, negative = inhibition [12] -7.65% | activity, negative = inhibition [13] -4.14% | Potency [2] > 9.22 µM | Potency [3] > 46 µM | Potency [4] | Potency [5] | Potency [14] | Potency [7] | Potency [8] | Potency [10] | outcome [11]
active: Potency [16] 0.631 µM

N#CCCn1c(=O)c(-c2cc(F)cc(F)c2)nc2cnc(Nc3ccccc3)nc21
inactive: activity change, negative = inhibition [15] 9.43% | activity, negative = inhibition [13] -15.8% | Potency [2] > 9.22 µM | Potency [3] > 46 µM | Potency [4] | Potency [5] | Potency [7] | Potency [8] | Potency [9] | Potency [10] | outcome [11]
